From PubChem BioAssay
EP2 antag: human EP2 receptor antagonists, primary screen, TR-FRET cAMP, C6 glioma cells; 0.52% of 260,000 active; AID 1422, 2008; C6 glioma cells expressing human EP2; cells stimulated with saturating PGE2; inhibition, % at 25 µM;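 active means percent inhibition above 40 after rounding to a whole number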;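 further: rat C6 glioma host cells with rolipram phosphodiesterase inhibitor present; the protocol text gives 20 µM as final concentration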
Pf gametocyte: late stage P. falciparum gametocyte viability inhibitors, primary screen, ATP luminescence, HTS; inhibition, % at 10.9 µM; AID 743093, 2013; P. falciparum stage V gametocytes, 24 h; 0.065% of 150,000 active;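 active means inhibition above the mean plus 3 SD of compounds within the control limits, set per campaign, cut at about 38% in these data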;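 further: 0% = DMSO wells and 100% = medium only without gametocytes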
Furin inhibitor: human furin inhibitors, primary screen, biochemical, fluorescence intensity | P09958 | inhibition, % at 20 µM or 30 µM | 0.061% of 220,000 active | purified furin, fluorogenic substrate cleavage; in the data active means inhibition above about 25%
Target sequence (P09958 108-714 limits assumed): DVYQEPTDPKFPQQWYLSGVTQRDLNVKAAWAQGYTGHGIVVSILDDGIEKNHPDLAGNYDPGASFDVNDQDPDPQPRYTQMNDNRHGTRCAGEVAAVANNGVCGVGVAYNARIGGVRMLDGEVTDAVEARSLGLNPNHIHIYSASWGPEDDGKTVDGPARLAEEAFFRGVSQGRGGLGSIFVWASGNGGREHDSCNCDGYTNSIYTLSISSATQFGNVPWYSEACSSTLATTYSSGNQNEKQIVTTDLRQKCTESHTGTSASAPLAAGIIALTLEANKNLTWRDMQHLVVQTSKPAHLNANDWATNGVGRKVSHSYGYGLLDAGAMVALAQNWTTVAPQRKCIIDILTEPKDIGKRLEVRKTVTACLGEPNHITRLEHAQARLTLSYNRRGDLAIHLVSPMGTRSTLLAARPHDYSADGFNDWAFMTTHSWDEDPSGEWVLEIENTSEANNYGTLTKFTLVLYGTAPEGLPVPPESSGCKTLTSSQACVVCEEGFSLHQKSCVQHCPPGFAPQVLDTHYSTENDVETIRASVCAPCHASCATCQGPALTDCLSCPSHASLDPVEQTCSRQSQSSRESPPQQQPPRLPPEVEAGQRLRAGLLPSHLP
HSV replic up: enhancers of HSV replication in host cells, fold increase, host cell viability; AID 1956, 2009; HSV replication augmentation in cells; 0.005% of 220,000 active; maximum fold increase; in the data active means maximum fold increase above about 1.5; tested in PC3 cells
EP2 modulator: EP2 receptor modulators, cAMP readout, primary screen, cell-based, HTRF cAMP, PGE2 stimulation | induction, % at 25 µM | EP2-expressing cells, cAMP HTRF FRET, PGE2 co-stimulation | 0.83% of 260,000 active;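 active means compounds whose cAMP rise, as percent of the full-agonist control response, exceeds 60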;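 further: rat C6 glioma line stably carrying human EP2 under a CMV promoter; the protocol text gives 20 µM as final concentration; 100% = response of wells given 1 µM PGE2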
EP2 confirm: cAMP induction in EP2, EP4, beta2-AR and parental cells, confirmation, counter-screen for EP2 modulator project, cell-based, five parallel assays, C6 glioma, HEK293; cAMP HTRF induction; plus low (about EC15) PGE2 agonist; AID 1080, 2008; shares compounds with EP2 modulator; calls only at 20 µM (by protocol); 47% of 1,300 active;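 active means cAMP induction above 50% in the main assay while under 30% in all four parallel counter assays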;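 further: rat C6 glioma cells stably expressing human EP2 receptor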
The depositor's hits bear a star; i = inactive; ? = inconclusive; / = no result given; + = active, no number; ! = not confirmed by another sample. In the library only some 1.4% were active in any assay of this set; here they are far more common.

SMILES	EP2 antag	Pf gametocyte	Furin inhibitor	HSV replic up	EP2 modulator	others
CCCCCn1c(=O)c(C(=O)NCc2ccco2)c(O)c2ccccc21	5	12	-26	i	58
COc1cc2cc(c1Cl)N(C)C(=O)C[C@H](OC(=O)C(C)C)[C@]1(C)O[C@H]1[C@@H](C)[C@H]1C[C@](O)(NC(=O)O1)[C@@H](OC)/C=C\C=C(\C)C2	52*	/	/	/	23
CC(=NCc1cccnc1)c1c(O)n(C2CCCCC2)c(=O)[nH]c1=O	5	11	-24	i	14
Oc1ccc([C@H](O)[C@@H]2CCCCN2)cc1O	9	/	/	/	-7
C[N+]1(C)[C@@H]2CC[C@H]1CC(OC(=O)[C@@H](CO)c1ccccc1)C2 (stereo partly specified)	50*	/	/	/	20
CC[C@@H]1C(=O)OC[C@@H]1Cc1cncn1C	16	/	-7	i	80*!	EP2 confirm=i
C[C@]12CCC(=O)C=C1CCC1C2CC[C@@]2(C)C1CC[C@@H]2O (stereo partly specified)	4	/	/	/	73*	EP2 confirm=+
CCN(CC)C(=O)c1ccc(NC(=O)c2cccc(C(F)(F)F)c2)cc1	6	-6	-18	i	-14
CC1(C)CC(=N[N-]C(N)=[SH+])CC(C)(C)N1.CC1(C)CC(=N[N-]C(N)=[SH+])CC(C)(C)N1.[Ni]	51*	/	/	/	-6
Nc1ccc(Cl)cc1C(=O)c1ccccc1Cl	13	-31	-16	/	67*	EP2 confirm=+
O=C(COc1ccc(Br)cc1)N1CCN(Cc2c[nH]c3ccccc23)CC1	/	/	-23	/	-28
CSc1ncc(/C=C2/C(=O)NC(=O)N(C)C2=O)cn1	/	-4	-20	/	0
O=C(c1cccs1)c1cn(Cc2ccccc2Cl)c2ccccc12	9	-2	-19	i	74*	EP2 confirm=i
Cc1ccc(CS(=O)(=O)CCC(=O)N2CCC3(CC2)OCCO3)cc1	20	/	-17	/	28
CCCCN1CCC(O)(c2ccccc2)C(C(=O)c2ccccc2)C1 (stereo unspecified)	14	/	34*	i	39
O=S(=O)(c1ccc(Cl)cc1)N1CCCC1c1cccnc1 (stereo unspecified)	13	17	-4	i	14
CC(=O)[C@H]1CC[C@H]2[C@@H]3CC[C@H]4C[C@H](O)CC[C@]4(C)[C@H]3C(=O)C[C@]12C	17	/	-12	i	18
CCNC(=S)N1CCn2cccc2C1c1cccnc1 (stereo unspecified)	7	27	-14	i	-14
Nc1ccc(Br)cc1C(=O)c1ccccc1	2	-1	-6	i	83*	EP2 confirm=+
Cc1ccccc1C1=NCC(=S)Nc2ccc(Cl)cc21	7	/	-17	i	27
Cc1ccccc1N1C(=O)NC(=O)/C(=C\c2cnn(-c3ccccc3)c2)C1=O	51*	11	0	i	-57
O=C(NC(=O)c1ccccc1Cl)Nc1ccc(OC(F)(F)F)cc1	7	/	/	/	17
OC1(CN2CCOCC2)C2CC3CC(C2)CC1C3 (stereo unspecified)	12	18	-22	i	-6
C=CCN1C(=O)CN=C(c2ccc(F)cc2)c2c1sc1c2CCCC1	3	/	/	/	65*
C[C@]12CC[C@@H]3c4ccc(O)c(O)c4CC[C@H]3[C@@H]1CC[C@@H]2O	89*	/	/	i	-24
SMILES	EP2 antag	Pf gametocyte	Furin inhibitor	HSV replic up	EP2 modulator	others
O=c1oc2ccccc2c(O)c1C(c1ccc([N+](=O)[O-])cc1)c1c(O)c2ccccc2oc1=O	9	1	-4	i	9
Nc1ccc(S(=O)(=O)c2ccc(NCN3C(=O)NC(=O)C(=O)C3=O)cc2)cc1	44*	/	/	/	14
Cc1cccc(N2C(=O)CC(=O)NC2=O)c1	10	-3	1	i	12
CCC(N)C(O)c1ccc(O)c(O)c1 (stereo unspecified)	12	/	/	/	74*
C[C@]12CC[C@@H]3[C@H](CCC4=CC(=O)CC[C@]43C)[C@]1(O)CC[C@@]2(O)C(=O)CO	55*	/	/	/	-3
CC1(C)C[C@H]2C=C(C=O)[C@]3(C=O)C[C@]3(C)[C@H]2C1	88*	/	-11	i	-34
C=CCn1c(O)c(/C=N/NC(=O)c2ccncc2)c(=O)[nH]c1=O	2	11	36*	i	-2
CC(=O)c1cc(C#N)c(N2CCN(C)CC2)nc1C	5	19	-28	i	20
CC(C)CCNC(=O)CN1C(=O)CN=C(c2ccccc2)c2ccccc21	3	-20	3	i	-16
O=C(N/N=C/c1c(O)n(Cc2ccccc2)c(=O)[nH]c1=O)c1ccncc1	4	-12	3	i	16
O=C1NC(=O)N(CCc2ccc(F)cc2)C(=O)/C1=C\C=C\c1ccccc1	12	-23	-11	i	-18
Cc1ccc(N2C(=O)NC(=O)/C(=C\C=C\c3ccco3)C2=O)cc1C	88*	6	16	i	-95
CCCCn1c(=O)c(C(=O)NCc2ccco2)c(O)c2ccccc21	5	-11	-21	i	67*	EP2 confirm=+
Cc1cc(N2C(=O)C3CCCN3C2c2ccccc2)no1 (stereo unspecified)	6	/	-13	i	22
N[C@@]1(C(=O)O)CC[C@@H](C(=O)O)C1	19	/	/	/	8
COc1cc2c(cc1/C=C/[N+](=O)[O-])OCO2	103*	/	-2	/	-122
CN1/C(=C\C=C\C2=[N+](C)c3ccc4ccccc4c3C2(C)C)C(C)(C)c2ccccc21	114*	/	-11	i	-46
O=C1NC(=O)C2(Cc3ccccc3N3CCCC32)C(=O)N1c1ccccc1 (stereo unspecified)	6	/	-14	i	36
CCOc1ccc(N2C(=O)/C(=C/c3ccc(C)o3)C(=O)NC2=S)cc1	/	-8	/	/	/
CN1/C(=C\C=C2C(=O)NC(=O)NC2=O)C(C)(C)c2ccccc21	8	-30	28*	?	0
CC12CN3CC(C)(CN(C1)C31CCOCC1)C2=O	2	/	-23	i	15
Cc1ccc(CN2C(=O)CN=C(c3ccccc3)c3ccccc32)cc1	5	-4	-11	i	68*	EP2 confirm=i
CC(=O)C1CC[C@H]2C3CC[C@H]4C[C@H](O)CC[C@]4(C)C3CC[C@]12C (stereo partly specified)	19	/	/	/	50	EP2 confirm=i
